This is part of a sample that, as a whole, favours compounds with a hit. Of some 83,000 tested, about 20% had one in any assay.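 The test compound was applied at a single concentration to cells in 96-well plates for 48 hours, and percent growth was recorded.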 Unmarked numbers belong to inactive results. The source made the active and inactive calls. How the source made its calls: active means growth percent below 10; inactive means the rest.

What all share (test): NCI-60 one-dose screen, 48 h (100 = growth as untreated, 0 = no growth, -100 = all killed)
The test system of one experiment is HCT-15 colon. The conditions noted are these: 10 µM unless noted.
The test system of a further experiment is HT29 colon. Conditions: 10 µM unless noted.
The subject of the next experiment is SNB-75 CNS. Conditions: 10 µM unless noted.
In a further experiment the test system is SNB-19 CNS. The conditions noted are these: 10 µM unless noted.
The subject of another experiment is U251 CNS. The conditions noted are these: 10 µM unless noted.
The subject of the next experiment is PC-3 prostate. Conditions: 10 µM unless noted.
A further experiment concerns SK-MEL-5 melanoma. The conditions noted are these: 10 µM unless noted.
The next experiment relates to UACC-62 melanoma. The conditions noted are these: 10 µM unless noted.
The subject of another experiment is LOX IMVI melanoma. The conditions noted are these: 10 µM unless noted.
Another experiment has as its system SK-MEL-28 melanoma. The conditions noted are these: 10 µM unless noted.
The test system of another experiment is EKVX NSCLC. Conditions: 10 µM unless noted.
For another experiment, the system named is SN12C renal. The conditions noted are these: 10 µM unless noted.
A further experiment deals with UO-31 renal. The conditions noted are these: 10 µM unless noted.
The test system of another experiment is TK-10 renal. Conditions: 10 µM unless noted.
In another experiment the test system is ACHN renal. Conditions: 10 µM unless noted.
In another experiment the test system is CAKI-1 renal. The conditions noted are these: 10 µM.
The next experiment relates to CCRF-CEM leukemia. Conditions: 10 µM unless noted.
Another experiment deals with MOLT-4 leukemia. The conditions noted are these: 10 µM unless noted.
A further experiment concerns A498 renal. The conditions noted are these: 10 µM unless noted.

For `Cc1ccc(-c2cc3nc(C(Cl)Cl)nc(-c4ccccc4)n3n2)cc1`, the growth with HCT-15 colon is 75.6%; in the experiment on HT29 colon, 74.9%; with SNB-75 CNS it was 99.3%; in the experiment with SNB-19 CNS it was 74.1%; with U251 CNS it was 66.8%; in the experiment with PC-3 prostate, 79.3%. Also, the growth in the experiment with SK-MEL-5 melanoma was 92.2%; in the experiment on UACC-62 melanoma it was 91.9%; in the experiment on LOX IMVI melanoma, 109%; with SK-MEL-28 melanoma, 101%; in the experiment on EKVX NSCLC it was 99.6%; with SN12C renal, 107%. In addition, the growth in the experiment on UO-31 renal was 91.8%; in the experiment on TK-10 renal, 108%; with ACHN renal, 47.5%; with CAKI-1 renal, 72.7%; in the experiment with CCRF-CEM leukemia, 101%; with MOLT-4 leukemia, 97%.
Regarding `Cc1cc(=O)n2nc(-c3cn(C)c4ccc(Cl)cc34)sc2n1`, the growth was 86.4% with HCT-15 colon; 104% in the experiment with HT29 colon; 97% in the experiment on SNB-75 CNS; 96.6% in the experiment on SNB-19 CNS; 98.5% with U251 CNS; 86.2% with PC-3 prostate. Besides, the growth in the experiment with SK-MEL-5 melanoma is 88.8%; in the experiment on UACC-62 melanoma, 86.8%; with LOX IMVI melanoma, 85.4%; in the experiment with SK-MEL-28 melanoma, 100%; with EKVX NSCLC, 89.5%; in the experiment with SN12C renal, 91.6%. Further, the growth in the experiment with UO-31 renal is 87.1%; in the experiment on TK-10 renal it was 138%; with ACHN renal, 89.8%; with CAKI-1 renal, 79%; with CCRF-CEM leukemia it was 88.3%; in the experiment on MOLT-4 leukemia it was 86.6%.
`CN1C(=O)/C(=C/C=C/c2ccco2)SC1=S`: the growth in the experiment with HCT-15 colon was 63.5%; in the experiment on HT29 colon, 90.9%; in the experiment on SNB-75 CNS it was 92.6%; in the experiment with SNB-19 CNS, 88.5%; with U251 CNS, 66.8%; with PC-3 prostate it was 80%. Besides, the growth is 40% in the experiment on SK-MEL-5 melanoma; 77.2% in the experiment with UACC-62 melanoma; 75.5% in the experiment with LOX IMVI melanoma; 83.9% in the experiment on SK-MEL-28 melanoma; 87.2% with EKVX NSCLC; 84.6% in the experiment with SN12C renal. The growth in the experiment on UO-31 renal is 58.3%; in the experiment with TK-10 renal it was 113%; in the experiment on ACHN renal it was 75.7%; in the experiment on CAKI-1 renal it was 95.2%; in the experiment with CCRF-CEM leukemia it was 60.8%; in the experiment with MOLT-4 leukemia, 90.3%.
With `O=C1/C(=C/c2ccc([N+](=O)[O-])cc2)SC(=Nc2ccccc2)N1Nc1ccccc1`, the growth in the experiment on HCT-15 colon was 39.3%; in the experiment on HT29 colon, 42.3%; with SNB-75 CNS it was 73.2%; in the experiment with SNB-19 CNS, 60.2%; in the experiment on U251 CNS it was 44.4%; in the experiment with PC-3 prostate, 62.1%. Also, the growth in the experiment on SK-MEL-5 melanoma is 92%; in the experiment with UACC-62 melanoma, 55.8%; in the experiment on LOX IMVI melanoma, 19.3%; with SK-MEL-28 melanoma, 83%; in the experiment on EKVX NSCLC, 70.9%; in the experiment with SN12C renal, 29.5%. For the same compound, the growth is 37.1% with UO-31 renal; 89.1% with TK-10 renal; 53% in the experiment on ACHN renal; 38.6% in the experiment on CAKI-1 renal; 28.2% with A498 renal; 24% in the experiment with CCRF-CEM leukemia. Also, in the experiment on MOLT-4 leukemia, the growth is 3.98% (active).
Regarding `COc1cc2oc(-c3cccc(NC(=O)c4cc(NC(=O)[C@H](C)NC(=O)OC(C)(C)C)ccc4C)c3)cc(=O)c2c(OC)c1OC`, the growth was 50.8% in the experiment on HCT-15 colon; 75.5% in the experiment with HT29 colon; 102% with SNB-75 CNS; 65.4% with SNB-19 CNS; 53.5% with U251 CNS; 68.8% with PC-3 prostate. For the same compound, the growth in the experiment with SK-MEL-5 melanoma was 63.2%; with UACC-62 melanoma, 75.4%; with LOX IMVI melanoma, 53.8%; in the experiment on SK-MEL-28 melanoma it was 87%; in the experiment with EKVX NSCLC, 85.4%; with SN12C renal, 69.5%. For the same compound, the growth is 36.3% with UO-31 renal; 89.1% in the experiment on TK-10 renal; 61.9% in the experiment with ACHN renal; 53% in the experiment with CAKI-1 renal; 61.9% with A498 renal; 62.4% in the experiment on CCRF-CEM leukemia. The growth with MOLT-4 leukemia is 51.5%.
Consider `Nc1nc(-c2cccc([N+](=O)[O-])c2)c(N=Nc2ccccc2[N+](=O)[O-])s1`, for which the growth with HCT-15 colon is 43.8%; in the experiment with HT29 colon, 80.2%; with SNB-75 CNS it was -14.7% (active); in the experiment on SNB-19 CNS, 12.4%; in the experiment with U251 CNS, -79.5% (active); in the experiment on PC-3 prostate it was 46.4%. Besides, the growth is 47% in the experiment with SK-MEL-5 melanoma; 66.1% with UACC-62 melanoma; 6.53% (active) in the experiment on LOX IMVI melanoma; 88.4% in the experiment on SK-MEL-28 melanoma; 48.7% in the experiment with EKVX NSCLC; 1.17% (active) in the experiment with SN12C renal. Further, the growth in the experiment with UO-31 renal is -36.4% (active); in the experiment on TK-10 renal, -38.6% (active); with ACHN renal it was -72.6% (active); in the experiment on CAKI-1 renal, -27% (active); with CCRF-CEM leukemia, 46.7%; with MOLT-4 leukemia, 62%.
For the compound `CCN1CCN(c2cc(C(=O)Nc3nc4ccc(Oc5ccnc(C(=O)NC)c5)cc4s3)cc(C(F)(F)F)c2)CC1`, the growth in the experiment with HCT-15 colon was 26.9%; in the experiment with HT29 colon, 18.5%; in the experiment with SNB-75 CNS it was 88.7%; in the experiment with SNB-19 CNS it was 111%; with U251 CNS it was 76.8%; in the experiment with PC-3 prostate, 55.6%. Besides, the growth with SK-MEL-5 melanoma was 63.6%; in the experiment with UACC-62 melanoma, 90.7%; in the experiment on LOX IMVI melanoma it was 34.6%; in the experiment with SK-MEL-28 melanoma it was 76.8%; in the experiment on EKVX NSCLC, 92.5%; in the experiment with SN12C renal, 75.2%. For the same compound, the growth was -63.3% (active) in the experiment on UO-31 renal; 100% with TK-10 renal; 66% with ACHN renal; 84.5% in the experiment with CAKI-1 renal; 65% in the experiment with CCRF-CEM leukemia; 52.3% with MOLT-4 leukemia.
As to `Clc1ccc(-c2csc(Nc3cccc(Nc4csc(-c5ccc(Cl)cc5)n4)c3)n2)cc1`, the growth was 56.5% in the experiment on HCT-15 colon; 88.1% with HT29 colon; 96.8% in the experiment on SNB-75 CNS; 85.5% with SNB-19 CNS; 85.4% with U251 CNS; 74.1% in the experiment with PC-3 prostate. Besides, the growth in the experiment on SK-MEL-5 melanoma is 96.2%; in the experiment on UACC-62 melanoma, 76%; in the experiment on LOX IMVI melanoma, 63.8%; in the experiment on SK-MEL-28 melanoma, 92.7%; in the experiment on EKVX NSCLC, 61.8%; with SN12C renal, 63.1%. Also, the growth in the experiment with UO-31 renal is 51.5%; in the experiment on TK-10 renal, 98.2%; in the experiment with ACHN renal, 54.3%; with CAKI-1 renal it was 51.9%; in the experiment on A498 renal, 67.8%; in the experiment on CCRF-CEM leukemia, 94.1%. The growth in the experiment on MOLT-4 leukemia is 60.7%.

For the origin of these results see PubChem BioAssay (NCI).
